Shown are actives, neighbours in structure and some others; about 8.3% of the full set was active somewhere.
HCV inhibitor: inhibitors of hepatitis C virus infection; Huh7.5.1 HCVcc-Cre infection, luciferase reporter, 44 h; Potency, µM (highest dose often 41.8 µM), for inactives: at the highest dose activity change, negative = inhibition, most hits filed as inhibitors; actives 3.4% (n = 340,000); AID 651820; also: potency is read from the fitted curve at half-maximal effect
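Reporter virus HCVcc-Cre (~0.5 moi) infects cells exposed to compound; seeding density 1,000 cells/well with 4 h settling beforehand. Luminescence, 15 sec read, taken 44 h post-infection following a 15 min RT substrate incubation.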
FMDV inh: blocks foot and mouth disease virus. FMDV antiviral cell-based qHTS. Potency, µM (series often up to 57.9 µM), without a hit: top-dose activity change, negative = inhibition, hits mostly inhibitors. actives 1.2% (n = 410,000). AID 1159524; calls by dose curve; tested in HEK293T cells; also: read-out not given here; potency is read from the fitted curve at half-maximal effect; nearly all actives have a fitted effect of over 45% in size
HCMV inh: human cytomegalovirus inhibition. actives 4.5% (n = 410,000). HFF cells, HCMV-luciferase reporter, 72 h; active compounds read low. activity change, negative = inhibition, % at 57.5 µM. AID 1259415; in the data active = activity change below about -60%; inconclusive = no clear call, values can overlap the other calls; inactive = above about -39%
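Inhibition of viral replication was scored as loss of reporter luminescence in HFFs infected with HCMV-luciferase (MOI 1 PFU/cell) for 72 h; compounds tested at 2 doses, normalized to buffer and Salinomycin controls.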
Lassa entry inh: blocks Lassa virus binding to or entry into cells | Potency, µM (top dose mostly 37.9 µM), for inactives: top-dose activity change, negative = inhibition, actives largely listed as inhibitors | actives 1.2% (n = 300,000) | Lassa virus pseudotype entry inhibition, cell reporter; calls by dose curve; tested in HEK293 cells; also: potency is read from the fitted curve at half-maximal effect; nearly all actives have a fitted effect of over 50% in size
FBPA Giardia inh: inhibitors of Giardia lamblia fructose-1,6-bisphosphate aldolase. purified Giardia FBPA. Potency, µM (top dose mostly 59.6 µM), without a hit: top-dose activity, negative = inhibition, usual class: inhibitors. AID 2451. A8B2U2. actives 0.71% (n = 290,000); also: potency is read from the fitted curve at half-maximal effect; nearly all actives have a fitted effect of over 55% in size
Target sequence (A8B2U2 whole entry, looked up): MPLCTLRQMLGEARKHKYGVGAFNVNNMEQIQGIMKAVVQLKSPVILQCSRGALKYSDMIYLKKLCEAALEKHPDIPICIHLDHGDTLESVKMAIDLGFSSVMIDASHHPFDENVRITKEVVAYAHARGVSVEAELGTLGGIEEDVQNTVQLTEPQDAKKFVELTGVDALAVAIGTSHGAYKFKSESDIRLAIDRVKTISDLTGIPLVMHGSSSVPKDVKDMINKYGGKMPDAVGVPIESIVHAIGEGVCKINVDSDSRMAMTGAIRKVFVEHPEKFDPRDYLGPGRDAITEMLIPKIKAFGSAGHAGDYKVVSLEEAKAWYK
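Giardia FBPA (40 nM reagent) was preincubated 10 min at RT with compound (up to 57.5 uM final), then substrate plus GAPDH/TPI/NAD/arsenate coupling system with diaphorase/resazurin was added; resorufin fluorescence (525/598 nm) was read after 20 min.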
MARV entry inh: blocks Marburg virus binding to or entry into cells; Marburg virus pseudotyped entry inhibition, cell reporter; actives 1.8% (n = 300,000); Potency, µM (titrated, usually from 37.8 µM), for inactives: at the highest dose activity change, negative = inhibition, usual class: inhibitors; AID 540276; calls by dose curve; tested in HEK293 cells; also: potency is read from the fitted curve at half-maximal effect
The depositor's hits bear a star; ? = inconclusive; nt = no result given; [ ] = dose if it differs, or a comment. Unless noted, calls follow the shape of the dose curve; as a rule, active = well fitted curve in the direction sought with a large enough effect; inconclusive = small, poorly fitted or top-dose-only effect, or another doubt; inactive = no such curve, though single readings can be large; an effect the other way counts as inactive or inconclusive. % is scaled to controls: 0 for no effect and ±100 for the full control effect.

SMILES	HCV inhibitor	FMDV inh	HCMV inh	Lassa entry inh	FBPA Giardia inh	MARV entry inh
Cc1ccccc1C1(CC(=O)N2CCC[C@H]2C(N)=O)CC(=O)N(C2CCCC2)C1=O (some centres undefined)	nt	16%	nt	nt	nt	nt
COc1ccccc1CNC(=O)C(Cc1ccccc1)NS(=O)(=O)c1ccc2c(c1)CCN2C(C)=O (centres undefined)	nt	5%	6	-5%[46.1 µM]	nt	?
CC(=O)c1cccc(NC(=O)c2ccc(N(Cc3ccccc3)S(C)(=O)=O)cc2)c1	-26%	32µM*	6	1%	5%	-23%
Cc1c(C(=O)N(C)Cc2nccs2)sc2ncnc(NCC3CCCO3)c12 (centres undefined)	nt	-19%	nt	nt	nt	nt
Cc1ccc(-c2cc(-c3ccc(F)cc3)n[nH]2)c(O)c1	13µM*	12%	106	-16%	0%	?
Cc1nn(CCCC(=O)NCCc2ccccc2)c(C)c1[N+](=O)[O-]	8%	0%	-7	27%[46.1 µM]	0%	9%[46.1 µM]
Cc1ccc(NC(=O)c2ccccc2)cc1-n1cnnn1	10%	25%	-73*	-1%[46.1 µM]	-29%	0%[46.1 µM]
COc1ccccc1C(=O)NCCC(=O)NCCC12CC3CC(CC(C3)C1)C2	?	0%	-18	-17%	nt	-22%
COc1cc(NC(=S)NC2CC2)c(OC)cc1Cl	-23%	-1%	-81*	-3%	-12%	0%
COCCCNC(NC(=O)c1ccc(Br)cc1)C(Cl)(Cl)Cl (centres undefined)	11%	0%	-66*	11%	-1%	6%
CCc1ccc(CNc2ccc(N3CCN(C(C)=O)CC3)cc2)cc1	?	-24%	-80*	?	?	-24%
CCOc1ccc(-c2nnc3sc(COc4ccc(Cl)cc4)nn23)cc1	19%	-21%	-12	-23%	0%	-1%[46.1 µM]
CC(C)c1c(C(=O)NCCN2CCOCC2)cnn1-c1nccc(-c2cccs2)n1	nt	-10%	nt	nt	nt	nt
COC(=O)[C@]1(Sc2ccc(OC)cc2)CC(=O)N[C@@H]1c1ccc(OC(C)C)c(OC)c1	nt	nt	-9	nt	nt	nt
OCC1(Cc2ccccc2C(F)(F)F)CCN(Cc2ccccc2)CC1	-19%	-3%	-5	-26%[46.1 µM]	4%	?
CC(N)=Nc1ccc([N+](=O)[O-])cc1	11%	0%	-5	3%	0%	19%
CCOC(=O)COc1ccc2c(c1)c(C(C)=O)c(C)n2-c1ccc(OC)cc1	-8%	-5%	10	?	-7%	-6%
C[C@H]1CN([C@@H](C)CO)C(=O)Cc2cc(NC(=O)CCC(F)(F)F)ccc2O[C@H]1CN(C)S(=O)(=O)c1ccc(F)cc1	-17%	-14%	-100*	nt	nt	nt
CC(=O)Nc1cccc(NC(=O)CSc2nc(C)c(C)c(C)c2C#N)c1	2%	?	-12	28%	-6%	?
Cc1cn2c(=O)cc(COC(=O)c3cccc(NC(=O)c4ccc(C(C)(C)C)cc4)c3)nc2s1	nt	2%	-21	?	nt	nt
COc1c(/C=N/Nc2nc(N3CCCCC3)nc(N3CCCCC3)n2)cccc1[N+](=O)[O-]	?	-3%	-92*	-18%	0%	?
CC(C)(C)n1nnnc1C(c1cccs1)N(Cc1ccc(Cl)cc1)CC1CCCO1 (centres undefined)	?	?	-70*	?	-21%	?
C=CCn1c(-c2ccc(OC)cc2)csc1=Nc1c(C)n(C)n(-c2ccccc2)c1=O	?	22µM*	?	-6%	1%	-8%
COc1ccc2c(/C=C/c3cc[n+](C)cc3)c[nH]c2c1	?	?	-99*	-15%	?	-28%
Cc1ccc(Cl)c(NC(=O)COC(=O)c2ccccc2C(=O)c2ccc(Cl)c([N+](=O)[O-])c2)c1Cl	?	?	-102*	13µM*	-4%	4.6µM*
SMILES	HCV inhibitor	FMDV inh	HCMV inh	Lassa entry inh	FBPA Giardia inh	MARV entry inh
CNc1ccc(/C=C2\COc3ccccc3C2=O)cc1[N+](=O)[O-]	-14%	-7%	0	1%	5%	?
O=C(Nc1ccc(S(=O)(=O)N2CCOCC2)cc1)c1ccc([N+](=O)[O-])o1	-22%	-14%	-99*	-25%	-20%	?
C=C[C@@]1(C)CC[C@H]2C(=CC[C@@H]3[C@]2(C)CCC[C@@]3(C)C(=O)O)C1	nt	nt	nt	nt	20%	nt
COc1ccc(N(C)S(=O)(=O)c2cccc(C(=O)NCC3CCCCC3)c2)cc1	?	-5%	-23	?	-1%	?
CC(=O)c1cccc(NS(=O)(=O)c2ccc(NC(=O)N3CCCCC3)cc2)c1	?	?	-71*	?	8%	2.2µM*
CCN(CC)S(=O)(=O)c1ccc(C(=O)Nc2ccc(Cc3ccncc3)cc2)cc1	3.2µM*	?	-87*	?	-3%	?
O=C(c1ccc(S(=O)(=O)Nc2ccc(F)cc2)cc1)N1CCN(c2ccccn2)CC1	?	-15%	-80*	?	1%	?
CCN(Cc1cc(=O)oc2cc(C)ccc12)c1ccccc1	22µM*	?	4	nt	-4%	nt
CCOc1ccc(C(=O)N/N=C(\c2ccccc2)c2ccccn2)cc1	10µM*	0%	-99*	7.1µM*	12%	?
c1cn(-c2ncnc3sc4c(c23)CCCC4)cn1	1%	0%	-70*	21%	9%	0%
COc1cc2c3nnc(-c4ccccc4)c-3cn(Cc3ccc(F)cc3)c2cc1OC	-21%	?	-66*	-15%	-1%	?
CCn1c(SCC(=O)c2[nH]c(C)c(C(C)=O)c2C)nnc1-c1cccs1	?	?	-93*	4%	-27%	-9%
O=C1CC(c2cc(Br)ccc2F)c2cc3c(cc2N1)CCC3 (centres undefined)	?	-14%	-73*	?	4%	?
Cc1nn(Cc2ccccc2)c2sc(C(=O)NCc3cccnc3)cc12	7.9µM*	?	10	?	5%	-6%
CC(C)(C)n1nnnc1C(c1ccc(C(F)(F)F)cc1)N(Cc1ccccc1)Cc1ccco1 (centres undefined)	?	?	-82*	?	-5%	?
COc1ccc2c(c1)c1c(c(=O)n(-c3cccc(C)c3)c(=O)n1CC(=O)NCC1CCCO1)n2C (centres undefined)	nt	-6%	6	3%[46.1 µM]	nt	nt
Cc1c(-c2ccccc2)cnc2c(C)cccc12	11µM*	-2%	9	nt	nt	nt
COC(=O)[C@@H](NC(=O)O[C@@H]1C(=O)c2ccc(OC)cc2O[C@H]1c1ccc2c(c1)OCO2)C(C)C	nt	nt	nt	nt	-1%	nt
COc1cc(OC)c(NS(=O)(=O)c2ccc(Cl)c(C(=O)OC(C)C(=O)N3CCCC3)c2)cc1Cl (centres undefined)	?	?	-64*	-18%	6%	?
CNC(=O)c1cccc(NC(=O)C(C)c2ccc3cc(OC)ccc3c2)c1 (centres undefined)	-2%	-14%	39	-15%	-4%	?
CCOC(=O)c1cc(CC)sc1NC(=O)Cc1ccsc1	5.6µM*	-23%	?	-8%	-10%	-21%
CC(=O)c1c(C)oc2ccc(N(C(C)=O)S(=O)(=O)c3cccc4cccnc34)cc12	?	?	-79*	?	0%	?
Cc1cc(Br)c2nc(-c3ccc(Cl)cc3)c(Cc3cccc(Cl)c3)n2c1	nt	nt	25	nt	nt	nt
OC[C@@H]1O[C@H](OC2[C@@H](O)[C@@H](O)[C@@H](O)O[C@@H]2CO)[C@H](O)[C@@H](O)[C@@H]1OC1O[C@H](CO)[C@@H](O)[C@H](O)[C@@H]1O (some centres undefined)	nt	nt	nt	nt	-19%	nt
O=C(COc1ccc(S(=O)(=O)N2CCOCC2)cc1)N1CCN(Cc2ccc3c(c2)OCO3)CC1	?	?	-61*	-7%	2%	-25%

Screening data (PubChem)
